From PubChem BioAssay (NCATS)
Inconclusive results are not listed. Activity calls are given as the source filed them. Calls come from the whole dose curve; as a rule, active = well fitted curve in the direction sought with a large enough effect; inconclusive = small, poorly fitted or top-dose-only effect, or another doubt; inactive = no such curve, though single readings can be large; an effect the other way counts as inactive or inconclusive.

Key:
MCC-26 = test: qHTS assay to identify novel small-molecules to repurpose for Merkel cell carcinoma treatment (AID 1296009); conditions: MCC and control cell lines, CellTiter-Glo viability, 72 h; series mostly up to 46 µM; note: nearly all actives have a fitted effect of over 60% in size
In short: (§1)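 Luminescence from CellTiter-Glo, read 10 min after addition at room temperature, reported viability following a 72 hr, 37 degree celsius treatment with NPC or MIPE compounds in titration; values normalized to plate controls.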

MKL-1 = test: as above; conditions: MCC and control cell lines, CellTiter-Glo viability, 72 h; series mostly up to 46 µM
In short: as §1

MKL-2 = test: as above; conditions: MCC and control cell lines, CellTiter-Glo viability, 72 h; series mostly up to 46 µM
In short: as §1

UISO = test: as above; conditions: MCC and control cell lines, CellTiter-Glo viability, 72 h; series mostly up to 46 µM
In short: as §1

WaGa = test: as above; conditions: MCC and control cell lines, CellTiter-Glo viability, 72 h; series mostly up to 46 µM
In short: as §1

C33A = test: Primary qHTS to identify gynecologic anti-cancer compounds using libraries of approved drugs and bioactive compounds (AID 1345084); conditions: Gynecologic cancer cell panel viability, ATPlite luminescence, 48 h; series mostly up to 57.5 µM; note: nearly all actives have a fitted effect of over 55% in size
In short: (§2)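 Luminescence from the ATPlite ATP-monitoring reagent indicates viable cell number; lower signal means cytotoxicity. Cells received compound 16 h after seeding and were exposed for 48 h across five concentrations.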

CASKI = test: as above; conditions: Gynecologic cancer cell panel viability, ATPlite luminescence, 48 h; series mostly up to 57.5 µM
In short: as §2

Es-2 = test: as above; conditions: Gynecologic cancer cell panel viability, ATPlite luminescence, 48 h; series mostly up to 57.5 µM
In short: as §2

HeLa = test: as above; conditions: Gynecologic cancer cell panel viability, ATPlite luminescence, 48 h; series mostly up to 57.5 µM
In short: as §2

Hek293T = test: as above; conditions: Gynecologic cancer cell panel viability, ATPlite luminescence, 48 h, control line for the selectivity index; series mostly up to 57.5 µM
In short: as §2

OV90 = test: as above; conditions: Gynecologic cancer cell panel viability, ATPlite luminescence, 48 h; series mostly up to 57.5 µM
In short: as §2

PA-1 = test: as above; conditions: Gynecologic cancer cell panel viability, ATPlite luminescence, 48 h; series mostly up to 57.5 µM
In short: as §2

SKOV3 = test: as above; conditions: Gynecologic cancer cell panel viability, ATPlite luminescence, 48 h; series mostly up to 57.5 µM
In short: as §2

Tov-21-G = test: as above; conditions: Gynecologic cancer cell panel viability, ATPlite luminescence, 48 h; series mostly up to 57.5 µM
In short: as §2

Tov112D = test: as above; conditions: Gynecologic cancer cell panel viability, ATPlite luminescence, 48 h; series mostly up to 57.5 µM
In short: as §2

CAOV3 = test: as above; conditions: Gynecologic cancer cell panel viability, ATPlite luminescence, 48 h; series mostly up to 57.5 µM
In short: as §2

JEG-3 = test: as above; conditions: Gynecologic cancer cell panel viability, ATPlite luminescence, 48 h; series mostly up to 57.5 µM
In short: as §2

[1] = Drug repurposing screens with cells derived from glioblastoma tumor samples (AID 1345199); conditions: GBM patient neurospheres viability, ATP luminescence, 48 h; note: nearly all actives have a fitted effect of over 40% in size
In short: (§3)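 Primary testing used CD133+ neurospheres from four GBM patients, seven concentrations, 48 h exposure and ATP-based viability; confirmation added three slower-growing patient lines.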

NIH3T3 = test: qHTS assay to identify novel small-molecules to repurpose for Merkel cell carcinoma treatment (AID 1296009); conditions: MCC and control cell lines, CellTiter-Glo viability, 72 h; at 44.8 µM (top of the series) unless noted; note: nearly all actives have a fitted effect of over 60% in size
In short: as §1

astro = test: Drug repurposing screens with cells derived from glioblastoma tumor samples (AID 1345199); conditions: viability, ATP luminescence, 48 h; series mostly up to 45.9 µM; note: nearly all actives have a fitted effect of over 40% in size
In short: as §3

[2] = at 45.9 µM (top of the series), tumour line B
[3] = at 46.1 µM (top of the series), tumour line C
[4] = at 20 µM (top of the series), tumour line C
[5] = at 45.9 µM (top of the series), tumour line D
[6] = at 46 µM (top of the series), tumour line A
% is set by controls: 0 for no effect and ±100 for the full control effect; potency is the fitted concentration of half-maximal effect.

CC(=O)[C@]1(O)Cc2c(O)c3c(c(O)c2[C@@H](O[C@H]2C[C@H](N)[C@H](O)[C@H](C)O2)C1)C(=O)c1ccccc1C3=O
active: Potency (MCC-26) 1330 nM | Potency (MKL-1) 119 nM | Potency (MKL-2) 94.4 nM | Potency (UISO) 422 nM | Potency (WaGa) 106 nM | Potency (C33A) 501 nM | Potency (CASKI) 1000 nM | Potency (Es-2) 1000 nM | Potency (HeLa) 7080 nM | Potency (Hek293T) 708 nM | Potency (OV90) 3160 nM | Potency (PA-1) 282 nM | Potency (SKOV3) 1780 nM | Potency (Tov-21-G) 794 nM | Potency (Tov112D) 562 nM

CN1C[C@H](C(=O)N[C@]2(C)O[C@@]3(O)[C@@H]4CCCN4C(=O)[C@H](Cc4ccccc4)N3C2=O)C[C@@H]2c3cccc4[nH]cc(c34)C[C@H]21
inactive: Potency (MCC-26) | Potency (MKL-1) | Potency (MKL-2) | Potency (UISO) | Potency (WaGa) | Potency (CAOV3) | Potency (CASKI) | Potency (Es-2) | Potency (Hek293T) | Potency (JEG-3) | Potency (OV90) | Potency (PA-1) | Potency (SKOV3) | Potency (Tov-21-G) | Potency (Tov112D) | activity, negative = cell killing [1, 2] -29.3% | activity, negative = cell killing [1, 3] 4.11%
active: Potency ([1]; tumour line A) 10000 nM

CCc1c(C)[nH]c2c1C(=O)C(CN1CCOCC1)CC2 (configuration not stated)
active: Potency (MKL-2) 9440 nM
inactive: Potency (MCC-26) | outcome (NIH3T3) | Potency (UISO) | Potency (C33A) | Potency (CAOV3) | Potency (CASKI) | Potency (Es-2) | Potency (Hek293T) | Potency (JEG-3) | Potency (OV90) | Potency (PA-1) | Potency (SKOV3) | Potency (Tov-21-G) | Potency (Tov112D) | activity, negative = cell killing [1, 4] -3.97% | activity, negative = cell killing ([1]; at 21.2 µM (top of the series), tumour line B) -15.8% | activity, negative = cell killing ([1]; at 21.2 µM (top of the series), tumour line D) 1.91% | Potency (astro)

CC(=O)[C@@]1(O)CC[C@H]2[C@@H]3CCC4=CC(=O)CC[C@]4(C)[C@H]3CC[C@@]21C
inactive: Potency (MCC-26) | Potency (MKL-2) | Potency (UISO) | Potency (WaGa) | Potency (C33A) | Potency (CAOV3) | Potency (CASKI) | Potency (Es-2) | Potency (HeLa) | Potency (Hek293T) | Potency (JEG-3) | Potency (OV90) | Potency (PA-1) | Potency (SKOV3) | Potency (Tov-21-G) | Potency (Tov112D) | activity, negative = cell killing [1, 2] -19.9% | activity, negative = cell killing [1, 5] -29.7% | activity, negative = cell killing [1, 3] -20.5% | Potency (astro)

CN(C)CCCN1c2ccccc2Sc2ccccc21
active: Potency ([1]; tumour line A) 12600 nM | Potency ([1]; tumour line D) 10000 nM
inactive: Potency (MCC-26) | Potency (MKL-1) | Potency (C33A) | Potency (CAOV3) | Potency (CASKI) | Potency (Es-2) | Potency (HeLa) | Potency (Hek293T) | Potency (JEG-3) | Potency (PA-1) | Potency (SKOV3) | Potency (Tov-21-G) | Potency (Tov112D) | activity, negative = cell killing [1, 4] -19.7%

CCc1cccc(N(C)C(N)=Nc2cccc3ccccc23)c1
inactive: Potency (MCC-26) | Potency (MKL-1) | Potency (UISO) | Potency (C33A) | Potency (CAOV3) | Potency (CASKI) | Potency (Es-2) | Potency (HeLa) | Potency (Hek293T) | Potency (JEG-3) | Potency (Tov-21-G)

C[C@]12CCC(=O)C=C1CC[C@@H]1[C@@H]2CC[C@@]2(C)[C@H]1CC[C@]2(O)C(=O)CO
inactive: Potency (MCC-26) | Potency (MKL-2) | Potency (UISO) | Potency (WaGa) | Potency (C33A) | Potency (CAOV3) | Potency (CASKI) | Potency (Es-2) | Potency (HeLa) | Potency (Hek293T) | Potency (JEG-3) | Potency (OV90) | Potency (PA-1) | Potency (SKOV3) | Potency (Tov-21-G) | Potency (Tov112D) | activity, negative = cell killing [1, 2] -14.7% | activity, negative = cell killing [1, 5] 0.984% | activity, negative = cell killing [1, 3] -72.8%

O=C(O)CCCCCCCC(=O)O
inactive: Potency (MCC-26) | Potency (MKL-2) | outcome (NIH3T3) | Potency (UISO) | Potency (WaGa) | Potency (C33A) | Potency (CAOV3) | Potency (CASKI) | Potency (Es-2) | Potency (HeLa) | Potency (Hek293T) | Potency (JEG-3) | Potency (OV90) | Potency (PA-1) | Potency (SKOV3) | Potency (Tov-21-G) | Potency (Tov112D) | activity, negative = cell killing [1, 2] -8.57% | activity, negative = cell killing [1, 5] -5.03% | activity, negative = cell killing [1, 3] -6.63% | Potency (astro)

CSc1ccc(C(=O)c2[nH]c(=O)[nH]c2C)cc1
active: Potency (HeLa) 2000 nM
inactive: Potency (MCC-26) | Potency (MKL-2) | outcome (NIH3T3) | Potency (UISO) | Potency (WaGa) | Potency (C33A) | Potency (CAOV3) | Potency (CASKI) | Potency (Es-2) | Potency (Hek293T) | Potency (JEG-3) | Potency (OV90) | Potency (PA-1) | Potency (SKOV3) | Potency (Tov-21-G) | Potency (Tov112D) | activity, negative = cell killing [1, 2] -10.8% | activity, negative = cell killing [1, 5] -20.6% | activity, negative = cell killing [1, 3] -21.1% | Potency (astro)

FC(F)(F)c1ccccc1-n1ccnc1
inactive: Potency (MCC-26) | Potency (MKL-2) | Potency (UISO) | Potency (WaGa) | Potency (C33A) | Potency (CAOV3) | Potency (CASKI) | Potency (Es-2) | Potency (HeLa) | Potency (Hek293T) | Potency (JEG-3) | Potency (OV90) | Potency (PA-1) | Potency (SKOV3) | Potency (Tov-21-G) | Potency (Tov112D) | activity, negative = cell killing [1, 2] -13.1% | activity, negative = cell killing [1, 5] -9.1% | activity, negative = cell killing [1, 6] -27.4% | activity, negative = cell killing [1, 3] -16.7%

c1cc(CN2CCCCC2)cc(OCCCNc2nc3ccccc3s2)c1
inactive: Potency (MCC-26) | Potency (MKL-1) | Potency (C33A) | Potency (CAOV3) | Potency (CASKI) | Potency (Es-2) | Potency (HeLa) | Potency (JEG-3) | Potency (PA-1) | Potency (Tov-21-G) | Potency (Tov112D)

CCn1cc(C(=O)O)c(=O)c2cc3c(cc21)OCO3
inactive: Potency (MCC-26) | Potency (MKL-2) | Potency (UISO) | Potency (WaGa) | Potency (C33A) | Potency (CAOV3) | Potency (CASKI) | Potency (Es-2) | Potency (HeLa) | Potency (Hek293T) | Potency (JEG-3) | Potency (OV90) | Potency (PA-1) | Potency (SKOV3) | Potency (Tov-21-G) | Potency (Tov112D) | activity, negative = cell killing [1, 2] -1.33% | activity, negative = cell killing [1, 5] -1.7% | activity, negative = cell killing [1, 6] -12.9% | activity, negative = cell killing [1, 3] -10% | Potency (astro)

CNC1(C)C2CCC(C2)C1(C)C (configuration not stated)
inactive: Potency (MCC-26) | Potency (MKL-2) | outcome (NIH3T3) | Potency (UISO) | Potency (WaGa) | Potency (C33A) | Potency (CAOV3) | Potency (CASKI) | Potency (Es-2) | Potency (HeLa) | Potency (Hek293T) | Potency (JEG-3) | Potency (OV90) | Potency (PA-1) | Potency (Tov-21-G) | Potency (Tov112D) | activity, negative = cell killing [1, 2] 1.71% | activity, negative = cell killing [1, 5] 0.479% | activity, negative = cell killing [1, 3] 3.06% | Potency (astro)
